For nine compounds, growth results are on record in PubChem BioAssay (NCI).

Compounds without any hit were thinned out: in the full panel of roughly 83,000, 20% have a hit.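 Treatment: one concentration, 48 hours, 96-well format. Scoring: percent growth, with anything below 10 considered active.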 Unmarked numbers belong to inactive results. Activity calls are given as the source filed them.

Among the test systems are SNB-75 CNS; SNB-19 CNS; U251 CNS; PC-3 prostate; SK-MEL-5 melanoma; UACC-62 melanoma; LOX IMVI melanoma; SK-MEL-28 melanoma; SK-MEL-2 melanoma; SN12C renal; UO-31 renal; TK-10 renal; ACHN renal; CAKI-1 renal; A498 renal; CCRF-CEM leukemia; MOLT-4 leukemia; SR leukemia; EKVX NSCLC.
Holding throughout (assay): NCI-60 one-dose screen, 48 h (100 = growth as untreated, 0 = no growth, -100 = all killed)
Common to all, as to conditions: 10 µM unless noted

As for `COc1cccc2c1O/C(=C\c1c([N+](=O)[O-])ncn1C)C2=O`, the growth with SNB-75 CNS was 101%; in the assay with SNB-19 CNS it was 106%; in the assay on U251 CNS it was 97.4%; in the assay with PC-3 prostate, -29.8% (active); with SK-MEL-5 melanoma it was 102%; in the assay with UACC-62 melanoma it was 109%. Besides, the growth was 85.2% in the assay with LOX IMVI melanoma; 106% in the assay on SK-MEL-28 melanoma; 97.6% in the assay with SK-MEL-2 melanoma; 104% in the assay on SN12C renal; 78.7% with UO-31 renal; 109% with TK-10 renal. For the same compound, the growth is 89% in the assay on ACHN renal; 92.8% with CAKI-1 renal; 100% in the assay with A498 renal; -7.36% (active) in the assay with CCRF-CEM leukemia; 85.3% in the assay with MOLT-4 leukemia; 62.8% in the assay on SR leukemia.
Regarding `O=C1NCN(c2ccccc2)C12CCN(CCCC(c1ccc(F)cc1)c1ccc(F)cc1)CC2`, the growth is 72% in the assay with SNB-75 CNS; 78.2% in the assay with SNB-19 CNS; 55.2% in the assay on U251 CNS; 96.3% in the assay on PC-3 prostate; 41.4% in the assay with SK-MEL-5 melanoma; 78.2% with UACC-62 melanoma. The growth in the assay with LOX IMVI melanoma was 61.9%; in the assay on SK-MEL-28 melanoma, 56.8%; with SK-MEL-2 melanoma, 81%; in the assay with SN12C renal, 60.5%; with UO-31 renal, 26.1%; with TK-10 renal, 66.1%. Further, the growth in the assay with ACHN renal was 61.7%; in the assay on CAKI-1 renal it was 76.8%; in the assay with A498 renal it was 57.7%; in the assay with CCRF-CEM leukemia, 94.4%; with MOLT-4 leukemia it was 34.3%; in the assay on SR leukemia it was 8.54% (active).
For `COc1ccc(OC)c2c1[nH]c(=O)c1c3ccccc3cn21`, the growth with SNB-75 CNS was -77.2% (active); in the assay with SNB-19 CNS, -48.4% (active); with U251 CNS, -97% (active); in the assay with SK-MEL-5 melanoma it was -98.8% (active); in the assay with UACC-62 melanoma, -100% (active); with LOX IMVI melanoma, -84.8% (active). The growth is -83.8% (active) in the assay with SK-MEL-28 melanoma; -56.8% (active) in the assay with SK-MEL-2 melanoma; -43.4% (active) with EKVX NSCLC; -92.9% (active) in the assay with SN12C renal; -81.4% (active) in the assay on UO-31 renal; -83.4% (active) with TK-10 renal. Besides, the growth in the assay with ACHN renal is -84.6% (active); in the assay with A498 renal, 51.1%; with CCRF-CEM leukemia, -48.7% (active); in the assay on MOLT-4 leukemia, -15.7% (active); in the assay on SR leukemia it was -6.08% (active).
For the compound `CC(=O)c1nc2ccccc2n1CCn1cc(CC(N)C(=O)O)c2ccccc21` (configuration not stated), the growth with SNB-75 CNS was 74.7%; with SNB-19 CNS, 92.6%; with U251 CNS, 102%; with SK-MEL-5 melanoma, 96.1%; in the assay on UACC-62 melanoma, 79.5%; in the assay on LOX IMVI melanoma it was 89.4%. Further, the growth with SK-MEL-28 melanoma is 109%; in the assay with EKVX NSCLC, 82.4%; with SN12C renal it was 93.7%; in the assay with UO-31 renal, 69.4%; in the assay with TK-10 renal, 102%; in the assay with ACHN renal, 96.9%. The growth with CAKI-1 renal is 95.9%; with A498 renal, 116%; with CCRF-CEM leukemia, 82.9%; in the assay on MOLT-4 leukemia, 83.9%; in the assay with SR leukemia, 90.7%.
In the case of `O=C1/C(=C/c2ccc([N+](=O)[O-])s2)Oc2ccc(Br)cc21`, the growth was -16.1% (active) in the assay with SNB-75 CNS; -15.3% (active) in the assay with SNB-19 CNS; -87.9% (active) in the assay on U251 CNS; -62.3% (active) in the assay with PC-3 prostate; -89.1% (active) in the assay on SK-MEL-5 melanoma; -83.4% (active) in the assay on UACC-62 melanoma. Also, the growth in the assay with LOX IMVI melanoma was -75.6% (active); with SK-MEL-28 melanoma it was -66.4% (active); in the assay on SK-MEL-2 melanoma, -62.2% (active); in the assay on SN12C renal it was -32.5% (active); in the assay with UO-31 renal it was -87.4% (active); in the assay on TK-10 renal, -25.3% (active). For the same compound, the growth in the assay on ACHN renal was -64% (active); with CAKI-1 renal, -16.3% (active); in the assay on A498 renal, -32.8% (active); in the assay with CCRF-CEM leukemia, -3.33% (active); in the assay with MOLT-4 leukemia, -16.8% (active); in the assay with SR leukemia it was 7.74% (active).
As to `Cc1cc(=O)n2n1-c1ccc(Cl)cc1NC(=O)C2`, the growth in the assay with SNB-75 CNS is 86.6%; in the assay on SNB-19 CNS it was 97.5%; in the assay with U251 CNS it was 95.2%; in the assay with PC-3 prostate, 89.8%; with SK-MEL-5 melanoma, 97.5%; with UACC-62 melanoma it was 107%. Further, the growth is 98.6% with LOX IMVI melanoma; 101% with SK-MEL-28 melanoma; 118% with SK-MEL-2 melanoma; 99.1% in the assay with SN12C renal; 89.6% in the assay with UO-31 renal; 117% in the assay on TK-10 renal. In addition, the growth was 104% with ACHN renal; 88.4% with CAKI-1 renal; 119% in the assay on A498 renal; 108% in the assay on MOLT-4 leukemia; 110% in the assay on SR leukemia.
With `O=C(NCCc1ccccc1)C1CCC(=O)N1Cc1ccc(Br)cc1` (configuration not stated), the growth was 100% with SNB-75 CNS; 96.7% in the assay with SNB-19 CNS; 96.7% in the assay with U251 CNS; 101% in the assay with SK-MEL-5 melanoma; 95.4% in the assay on UACC-62 melanoma; 97.8% in the assay with LOX IMVI melanoma. The growth in the assay with SK-MEL-28 melanoma is 99.7%; with SK-MEL-2 melanoma, 96.1%; in the assay on EKVX NSCLC, 103%; with SN12C renal, 104%; in the assay with UO-31 renal it was 92.6%; in the assay on TK-10 renal, 99.7%. For the same compound, the growth with ACHN renal was 107%; in the assay with CAKI-1 renal, 100%; with A498 renal it was 88.3%; in the assay on MOLT-4 leukemia, 94%; with SR leukemia, 102%.
Take `Cc1nc(N)[nH]c(=O)c1C`: the growth is 99.4% with SNB-75 CNS; 95.4% in the assay with SNB-19 CNS; 95.4% with U251 CNS; 117% with PC-3 prostate; 108% in the assay with SK-MEL-5 melanoma; 91.1% in the assay on UACC-62 melanoma. Besides, the growth is 102% with LOX IMVI melanoma; 120% with SK-MEL-28 melanoma; -10.2% (active) in the assay on SK-MEL-2 melanoma; 100% in the assay with EKVX NSCLC; 87.4% with SN12C renal; 107% in the assay with UO-31 renal. Besides, the growth in the assay on TK-10 renal is 137%; with ACHN renal, 111%; in the assay with A498 renal, 216%; with CCRF-CEM leukemia, 94.7%; in the assay with MOLT-4 leukemia, 150%; in the assay on SR leukemia it was 92.2%.
In the case of `CCCCCCC/C(=N\N=C(N)N)c1ccc(O)cc1`, the growth was 81.6% in the assay with SNB-75 CNS; 37.1% in the assay with SNB-19 CNS; 30.7% in the assay with U251 CNS; 24.6% with PC-3 prostate; 51.4% with UACC-62 melanoma; 31.4% with LOX IMVI melanoma. In addition, the growth in the assay on SK-MEL-28 melanoma was 60.4%; in the assay on SK-MEL-2 melanoma, 48.3%; in the assay on EKVX NSCLC it was 55.1%; in the assay on SN12C renal, 39.6%; with UO-31 renal, 42.8%; in the assay with TK-10 renal, 67.5%. In addition, the growth in the assay with ACHN renal is 47.6%; with CAKI-1 renal, 66.5%; in the assay on A498 renal it was 46.6%; in the assay on CCRF-CEM leukemia, 39.7%; in the assay on MOLT-4 leukemia it was 24.9%.
